In PubChem BioAssay AID504401 (The Scripps Research Institute Molecular Screening Center, 2011):
Unmarked numbers belong to inactive results. No rule for the calls is given here.

Test system: Phorbol Ester
Assay: CYP450 and receptor off-target profile – biochemical, Ricerca HitProfilingScreen, selectivity assay for GPR7 antagonist project, late-stage follow-up (AID 504401)
Settings: Ricerca radioligand binding and CYP450 panel, at 10 µM, hits give high values

COc1ccc(Oc2c(Cl)cnn(-c3cc(C)cc(C)c3)c2=O)cc1 showed an inhibition of -15%.
